# Data from PubChem BioAssay (NCI).
# This is part of a sample that, as a whole, favours compounds with a hit. Of some 83,000 tested, about 20% had one in any assay.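 Note: values are percent growth. 100 is the growth of untreated cells, values between 100 and 0 indicate rising inhibition; between -100 and 0 indicates cell death.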 Values without a mark were called inactive. Activity calls are given as the source filed them. The calls were made as follows: active = growth percent below 10; inactive = the rest.
# Test system: HL-60(TB) leukemia
# Assay: NCI-60 one-dose screen, 48 h (100 = growth as untreated, 0 = no growth, -100 = all killed)
# Details: 10 µM unless noted
row,Compound,growth
1,NCCCCn1c(SCCc2c[nH]c3ccccc23)nnc1-c1ccc2ccccc2n1,-64.6% (active)
2,C=C1CCC2C3(C)COC(c4c(F)cccc4F)OC3CCC2(C)C1CC(O)C1=CCOC1=O (stereo not given),81.6%
3,Cc1ccc(-c2cc(-c3cc4ccccc4nc3Cl)[nH]c(=O)n2)cc1,-32.7% (active)
4,COc1c(F)ccc(C(=O)Nc2ccc3nc(NC(=O)C4CCCN(S(=O)(=O)c5ccc(C(C)(C)C)cc5)C4)sc3c2)c1F (stereo not given),66.9%
5,C[C@@H](Nc1c(C#N)cnc2ccc(-c3cnc4[nH]ncc4c3)cc12)c1ccccc1,35.2%
6,N#Cc1cc(-c2ccc3ncnc(N4CCc5cc(F)c(Cl)cc54)c3c2)cnc1N,36.1%
7,COc1ccc(-c2c(N)c(=O)n(C)c3ccccc23)cc1,79.3%
8,COc1ccc(/C=C/C(=O)c2ccc(N3CCN(C)CC3)cc2)c(C(F)(F)F)c1,-24.7% (active)
9,COc1cc(C2CC(c3ccc(C)cc3)=Nc3c(N)nc(N)nc3N2)ccc1Oc1nc(Nc2ccc(F)cc2)nc(N(C)C)n1 (stereo not given),52%
10,COc1ccc(C2OC[C@@]3(C)C4CC[C@]5(C)C(CC=C6C7CC(C)(C)CC[C@]7(C(=O)O)CC[C@]65C)[C@@]4(C)C[C@@H](O)[C@@H]3O2)cc1 (stereo not given in full),46.9%
11,S=c1nc(-c2ccccc2)cc(-c2cc3ccccc3nc2Cl)[nH]1,8.96% (active)
12,Cc1ccc([C@H]2C(C(=O)c3ccc(Cl)cc3)C3(N[C@@H]2c2ccccc2)C(=O)Nc2ccc(Br)cc23)cc1 (stereo not given in full),35.1%
13,CC(C)CCNC(=O)N/C(N)=N/c1nc2ccccc2s1,55.6%
14,COc1ccc(-c2cc(-c3cc(OC)c(OC)c(OC)c3)[nH]c(=O)c2C#N)cc1,102%
15,COc1ccc(C(=O)COc2ccc(NC(=O)Nc3ccccc3)cc2)cc1,91.6%
16,COc1ccc(CN2[C@H](C(=O)NCc3ccc(C(=O)NO)cc3)Cc3c([nH]c4ccccc34)[C@H]2C2CC2)cc1,11%
17,Nc1cc(-c2c[nH]c3ccc(Cl)cc23)nc2cc(-c3c[nH]c4ccccc34)nn12,-18.2% (active)
18,CN(CCSSCCN1CCOCC1)C(=O)Oc1cc2c(c3ccccc13)[C@H](CCl)CN2C(=O)c1cc2cc(OCCCN3CCC3)ccc2[nH]1,-45.8% (active)

row,Compound,growth
1,Nc1cccc(SCc2cc3ccccc3[nH]c2=O)c1,42.2%
2,O=C(N=Nc1c(O)[nH]c2ccc(Br)cc12)c1ccc2nc(-c3ccc(Cl)cc3)[nH]c2c1,20.9%
3,Cn1cc(-c2cc(N)n3nc(-c4cn(C)c5ncccc45)cc3n2)c2cccnc21,39.2%
4,CC(C)c1ccc2c(N)c(C(=O)Nc3cccc(C(F)(F)F)c3)sc2n1,66.2%
5,COc1ccc(Cc2nn(CC(=O)N/N=C/c3ccc(Br)cc3)c(=O)c3c(C)noc23)cc1,91.2%
6,O=C(NN1C(=O)/C(=C/C=C/c2ccc([N+](=O)[O-])o2)SC1=S)c1ccc(Cl)cc1,-7.52% (active)
7,Cn1cc(-c2cc3nc(-c4cn(C)c5ncc(Br)cc45)cc(N)n3n2)c2cc(Cl)ccc21,-62.4% (active)
8,Nc1n[nH]c2cccc(C#Cc3cccc(NC(=O)Nc4cc(C(F)(F)F)cc(C(F)(F)F)c4)c3)c12,-9.4% (active)
9,COc1c(B(O)O)cc(F)cc1-c1nc2c(F)cc3[nH]ncc3c2c2c1CCCC2,1.83% (active)
10,O=C(Nc1nc2ccc([N+](=O)[O-])cc2s1)Nc1ccc(Cl)cc1Cl,50.1%
11,COc1ccc(NC(=O)c2sc3nc(C(C)C)ccc3c2N)cc1,66.3%
12,CC(C)C1=C[C@@]23CC[C@@H]4[C@](C)(CCC[C@]4(C)C(=O)NCc4ccccc4)[C@H]2C[C@@H]1[C@H]1C(=O)CCC(=O)[C@H]13,53.5%
13,COc1ccc(C2(SCCNCc3cc(N(C)C)ccn3)c3ccccc3C=Cc3ccccc32)cc1,-21.8% (active)
14,O=C(CNc1nc(-c2ccccc2)cs1)Nc1ccc(Br)cc1,-40.4% (active)
15,O=C(O)CCN1C(=O)/C(=C/C=C/c2ccc([N+](=O)[O-])o2)SC1=S,-11% (active)
16,Cn1cc(-c2nnc(N)nc2-c2c[nH]c3ccc(Br)cc23)c2cc(Br)cnc21,29.8%
17,Cc1ccc2c(c1)C(=O)/C(=C/c1ccc([N+](=O)[O-])cc1)S2,107%
